KB-3-1 tox = KB-3-1 parental cell cytotoxicity; Potency, µM (top dose mostly 46.1 µM), hits mostly cytotoxic; 400,000 compounds, 1.4% hits; KB-3-1 viability, CellTiter-Glo ATP luminescence, 72 h; note: % is set by controls: 0 for no effect and ±100 for the full control effect; nearly all actives have a fitted effect of over 60% in size
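Screening of KB-3-1 cells (DMEM, 10% FBS, phenol-red free) ran from lowest to highest compound concentration; after 72 h at 37 °C viability was read luminescently and curves fitted.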
SW480 rerep = DNA re-replication induction in SW480 cells | 340,000 compounds, 1.8% hits | Potency, µM (highest dose often 46.1 µM), for the others: at the highest dose re-replication activation, actives largely listed as activators | AID 624297 | SW480 DNA re-replication, Hoechst DNA content imaging, 48 h; note: % of control where 0% means no effect; nearly all actives have a fitted effect of over 55% in size
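Per well, 250 cells were exposed to pinned compound for 48 hr. Nuclear DNA was visualised with Hoechst (40 min, 37 C) and total object intensity recorded by fluorescence scanning.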
MCF10A rerep = inducers of DNA re-replication in MCF 10A breast cells; MCF 10A DNA re-replication, Hoechst nuclear intensity, 48 h; Potency, µM (series often up to 46.1 µM), for inactives: at the highest dose activity, positive = re-replication, most hits filed as activators; 350,000 compounds, 2.9% hits; AID 624296; note: % of control where 0% means no effect; nearly all actives have a fitted effect of over 50% in size
KB-V1 cytotox = KB-V1 MDR subline cytotoxicity; 400,000 compounds, 3.4% hits; KB-V1 MDR cells viability, CellTiter-Glo, 72 h; Potency, µM (doses to about 46.1 µM), usual class: cytotoxic; AID 1347076; note: % is set by controls: 0 for no effect and ±100 for the full control effect; nearly all actives have a fitted effect of over 60% in size
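Cells of the MDR subline KB-V1 are plated, dosed with compound at multiple concentrations, and incubated 72 h at 37 degrees C; CellTiter-Glo is then added and luminescence read after 10 min.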
HT1080NT lethal = kills 2HG-producing HT-1080-NT fibrosarcoma cells; Potency, µM (highest dose often 46.1 µM), without a hit: at the top dose activity, negative = less viability, hits mostly cytotoxic; HT-1080-NT fibrosarcoma viability, CellTiter-Glo ATP luminescence, 48 h; 360,000 compounds, 1.6% hits; AID 686970;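 note: NT is the 2HG producing partner of a matched IDH1 knockdown line; 0% = DMSO-treated cells and -100% = media-only wells without cells; nearly all actives have a fitted effect of over 55% in size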
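Viability by CellTiter-Glo luminescence after 48 h compound exposure at 37C of HT-1080-NT cells (750/well, RPMI, 5% FBS). % activity scaled between DMSO wells and medium-only wells, then curve-fitted and categorized by curve class.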
HT1080 IDH1KD tx = toxicity to HT-1080 IDH1 knockdown cells (counter line); HT-1080 IDH1 knockdown viability, ATP luminescence, 48 h; AID 686971; Potency, µM (series often up to 46.1 µM), for the others: top-dose activity, negative = toxicity, actives largely listed as cytotoxic; 360,000 compounds, 2% hits;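 note: 0% = DMSO wells and -100% = cell-free medium wells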
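Knockdown cells (IDH1KD HT-1080) received compounds 2 h after plating at 750 cells/well and were kept 48 h at 37 °C in 5% FBS RPMI. A CellTiter-Glo luminescence read gave % activity for curve fitting.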
An asterisk follows results filed as active; i = inactive; ? = inconclusive; / = not tested or not shown. Hits are enriched below; roughly 7.9% of the tested compounds scored in any of these assays. Calls come from the whole dose curve; as a rule, active = well fitted curve in the direction sought with a large enough effect; inconclusive = small, poorly fitted or top-dose-only effect, or another doubt; inactive = no such curve, though single readings can be large; an effect the other way counts as inactive or inconclusive. Potency is the fitted concentration of half-maximal effect.

SMILES	KB-3-1 tox	SW480 rerep	MCF10A rerep	KB-V1 cytotox	HT1080NT lethal	HT1080 IDH1KD tx
Oc1ccc(NCc2ccccc2OCc2ccccc2F)cc1	?	?	?	?	?	-28%
COC(=O)c1ccccc1COc1cccn2c(N(C)CC3CC3)c(C)nc12	?	/	/	15µM*	?	?
CC(=O)Nc1ccc(OCc2cccc([N+](=O)[O-])c2)cc1	i	-9%	0%	i	21%	-1%
CCOc1ccc(C(=O)NC(=S)Nc2cccnc2)cc1	i	-2%	-2%	i	13%	8%
CCOc1ccc(C(=O)OCCN(CC)CC)cc1	i	-11%	16%	i	1%	7%
O=c1cc(CN2CCN(c3ccccc3)CC2)c2c(ccc3ccccc32)o1	i	2%	6%	i	8%	9%
NC(=O)c1c(-c2ccc(Cl)cc2Cl)csc1NC(=O)Cc1ccccc1	?	-15%	23µM*	?	?	?
CCS(=O)(=O)c1ccc(O)c(NC(=O)COc2ccccc2)c1	i	-5%	13%	i	21%	21%
CCOCCCNC(=O)CCC(=O)NNc1nc2ccccc2c2nc(-c3ccccc3)nn12	i	0%	-14%	i	7%	15%
Cc1nc2c(C(=O)NCc3ccc4c(c3)OCO4)cnn2c(C)c1Cc1ccc(F)cc1Cl	?	15%	?	i	14%	7%
COCc1cc(C)nc(SCc2nc3ccccc3c(=O)[nH]2)c1C#N	i	?	2.1µM*	i	?	-26%
NC(=O)CN1CCN(c2cccc(Cl)c2)CC1	i	-6%	-10%	i	4%	1%
Cc1cc(Br)ccc1NC(=O)CN1C(=O)C2C3CC(c4ccccc4)C(C3)C2C1=O (centres undefined)	i	5%	?	21µM*	-12%	-24%
CCCCSc1nc(C)cc(SCC(=O)N/N=C/c2cccc(OC)c2O)n1	?	14%	4%	i	?	?
CCC1=NN(C(=O)c2ccc(C)cc2)C(O)(c2ccc(Br)cc2)C1 (centres undefined)	i	-3%	18%	21µM*	-19%	-26%
O=C(OCC(=O)N1CCc2ccccc2C1)c1ccc(OC(F)F)cc1	i	-2%	-4%	i	0%	-7%
COc1ccc(C(C)=NNS(=O)(=O)c2ccc(C)cc2)cc1OC	i	/	/	i	-5%	10%
O=C(Nc1ccccc1C(=O)NCc1ccccc1)c1ccccc1	i	9%	6%	?	9%	-23%
CCc1nc(SCC(=O)N2CCN(c3ccccc3)CC2)c2oc3ccccc3c2n1	i	-2%	9.2µM*	13µM*	7%	-17%
Clc1ccccc1Cn1nnc2c(N3CCOCC3)nc(C3CC3)nc21	i	-7%	-3%	3.7µM*	0%	2%
C/C(=N\NC(=O)c1nnn(-c2nonc2N)c1CN(C)c1ccccc1)c1ccccn1	5.8µM*	7%	?	?	?	?
Cc1cc(NC(=O)CCC(=O)N(CCC(C)C)C(C(=O)NC2CCCC2)c2cccnc2)no1 (centres undefined)	i	1%	1%	i	-1%	0%
Nc1nc(SCC(=O)c2cc3ccccc3o2)n[nH]1	i	-2%	2%	i	4%	1%
CCOC(=O)N1CCc2c(sc(NC(=O)CCS(=O)(=O)c3ccccc3)c2C(N)=O)C1	i	-10%	?	i	1%	1%
COc1ccc(NC(=O)c2ccc(COc3ccccc3Br)o2)cc1OC	?	5%	12µM*	i	-16%	-33%
SMILES	KB-3-1 tox	SW480 rerep	MCF10A rerep	KB-V1 cytotox	HT1080NT lethal	HT1080 IDH1KD tx
NC(N)=N/N=C/c1ccc(Br)cc1	?	?	18µM*	?	?	?
Cc1ccc(-c2cc(C(=O)N/N=C/c3c[nH]c4ccccc34)[nH]n2)cc1	5.2µM*	3.3µM*	?	10µM*	?	2.9µM*
CCOCCCN1CN(Cc2ccco2)CNC1=S	i	0%	-1%	i	16%	6%
CCCn1c(SCC(=O)N2c3ccccc3CCc3ccccc32)nc2c1c(=O)n(C)c(=O)n2C	i	-2%	5%	4.1µM*	8%	1%
CNc1nc(Nc2ccc(C)cc2C)c2sccc2n1	18µM*	/	/	15µM*	?	?
CCc1ccc2nc(SCC(=O)Nc3ccccc3N3CCOCC3)c(C#N)cc2c1	5.2µM*	3.7µM*	3.7µM*	5.8µM*	14%	4%
COCC(=O)Nc1cc(Sc2ccccc2)ccc1N=C(NC(=O)OC)NC(=O)OC	/	17µM*	7.5µM*	/	/	/
CCN1CCN(C(=O)c2ccc3c(c2)c(C)c(C)n3Cc2ccccc2)CC1	i	-2%	?	i	-2%	-22%
Cn1c2ccsc2c2ncn(Cc3ccc(F)cc3)c(=O)c21	i	0.26µM*	?	i	/	/
O=C(CN1C(=O)COc2ccc(S(=O)(=O)NC3CCCC3)cc21)Nc1ccc(F)c(Cl)c1	i	/	/	i	/	/
CCc1nnc(NS(=O)(=O)c2ccc(N/C=C/C(=O)c3ccc(C)cc3)cc2)s1	i	-12%	18µM*	i	-7%	-7%
O=C(CN1CCN(S(=O)(=O)c2ccccc2)CC1)Nc1ccccc1C(=O)NC1CC1	i	-1%	5%	6.5µM*	6%	14%
CC(=O)C1CCC2C3CCC4CC(=O)CCC4(C)C3C=CC12C (centres undefined)	i	-3%	1%	i	-14%	-3%
O=C(COC(=O)c1oc2ccccc2c1CSc1ccc(Cl)cc1)NC1CCCC1	?	1%	?	?	0%	-10%

Screening data as filed in PubChem.
